Source: PubChem
Wnt act – Wnt/beta-catenin pathway activators, primary screen, cell-based, plate reader, single point | 1.2% of 300,000 active | Wnt/beta-catenin reporter cell assay, activator | activation, % at 9.35 µM; in the data active = activation above about 30%, passing the limit was not always enough; inconclusive = no clear call, values can overlap the other calls;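 also: 0% = neutral control wells and 100% = positive control wells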
esBAF inh – Bmi1 luciferase reporter increase in mESCs, primary screen, esBAF inhibitor project, mouse ES cells, Bmi1 luciferase knock-in, single point; 2% of 350,000 active; 24 h; 100% = twice the neutral-well signal; AID 602393, 2012; reporter increase, % at 12.5 µM; in the data active = activation above about 40%; inconclusive = no clear call, values can overlap the other calls;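 also: 0% = median of the plate's neutral control wells and 100% = double that signal; a rise in the Bmi1 reporter signal indicates esBAF inhibition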
FXN GAA850 act – FXN promoter activators, primary screen, cell-based, luciferase luminescence, HEK293 lucGAA850 | HEK293 lucGAA850 FXN promoter luciferase reporter, 24 h; percent of 10 µM SAHA response | activation, % at 6 µM | 0.56% of 360,000 active;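 active = activation above the average of all compounds screened plus 3 SD, cutoff fixed separately per campaign, cut at about 7.5% in these data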;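 also: 0% = DMSO wells and 100% = 10 µM SAHA wells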
MITF TRPM1 HTS – activators of MITF-driven TRPM1 promoter reporter, primary screen, cell-based, SK-MEL-5, luciferase, single point | activation, % at 12.5 µM | 0.75% of 300,000 active | SK-MEL-5 TRPM1-promoter luciferase, 24 h; % of positive control, neutral wells = 0;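 active = mean activation of at least 80% with every replicate also reaching 80%; inconclusive = mean reaches 80% but some replicate falls short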;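 also: 0% = neutral control wells and 100% = parthenolide positive control wells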
An asterisk follows results filed as active. In the library only some 2.8% were active in any assay of this set; here they are far more common.

`CCCNC(=O)Nc1ccc2c(c1)C(=O)N(C)C[C@@H](OC)[C@@H](C)CN(Cc1ccccc1)[C@H](C)CO2` gave esBAF inh 2.4.
CC(C)(C)OC(=O)N/N=C\C=C\c1ccc2c(c1)OCO2 was read as Wnt act 55.5*, FXN GAA850 act 4.7 and MITF TRPM1 HTS 119.0*.
`CCCN1[C@H](C(=O)N2CCN(C)CC2)[C@@H](CO)[C@@H]2Cn3c(ccc(-c4ccccc4F)c3=O)[C@@H]21` gave esBAF inh 6.3.
For Cc1c(C(=O)NCc2ccccn2)oc2ccc(Br)cc12 the results were Wnt act 12.1, esBAF inh 53.8*, FXN GAA850 act 2.6 and MITF TRPM1 HTS 96.7*.
Screening CCOC(=O)c1ccc(NC(=O)Cn2nnc3ccccc32)cc1 returned Wnt act 0.3, esBAF inh 94.6* and FXN GAA850 act 2.4.
For CC(/C=N/NC(=O)c1ccccc1F)=C\c1ccccc1 the results were Wnt act 5.4, esBAF inh 19.9, FXN GAA850 act 3.5 and MITF TRPM1 HTS 99.3*.
c1ccc2oc(SCc3cn4ccccc4n3)nc2c1 was read as Wnt act inconclusive, FXN GAA850 act 2.8 and MITF TRPM1 HTS 37.5.
Screening COc1cc(SC)ccc1C(=O)NC1CCCCC1 returned Wnt act 10.7, esBAF inh 54.1*, FXN GAA850 act 0.6 and MITF TRPM1 HTS 27.2.
Screening Cc1ccc(-c2nn(-c3ccccc3)cc2/C=N/O)cc1 returned Wnt act 3.3, esBAF inh 14.0, FXN GAA850 act -0.2 and MITF TRPM1 HTS 91.7*.
CC(/C=N/NC(=O)c1cccs1)=C\c1ccccc1 was read as Wnt act 9.8, esBAF inh 38.4, FXN GAA850 act 4.5 and MITF TRPM1 HTS 98.5*.
C[C@H]1CCC(=O)N(CCSc2ccc(Br)cc2)CC1 was read as Wnt act 28.3, esBAF inh 53.3*, FXN GAA850 act 0.7 and MITF TRPM1 HTS 76.9.
Screening N#CCC(=O)N/N=C\c1cc(Br)ccc1OC/C=C/c1ccccc1 returned Wnt act inconclusive, esBAF inh 22.5, FXN GAA850 act 3.9 and MITF TRPM1 HTS 92.6*.
`COC(=O)C1CCN(S(=O)(=O)c2c(C)n(C)c(=O)n(C)c2=O)CC1` gave Wnt act 47.6*, esBAF inh -8.2, FXN GAA850 act 0.2 and MITF TRPM1 HTS 0.5.
Screening Cc1cc(C)n2nc(Nc3ccccc3)cc2n1 returned esBAF inh 33.3, FXN GAA850 act 2.6 and MITF TRPM1 HTS 12.1.
N/C(=N\OC(=O)c1ccc(Br)cc1)c1ccccc1 was read as esBAF inh -47.2, FXN GAA850 act 7.5 and MITF TRPM1 HTS 70.3.
CCCC#Cc1ccc2c(c1)O[C@@H](CN(C)S(=O)(=O)c1cccc(F)c1)[C@H](C)CN([C@@H](C)CO)S2(=O)=O was read as esBAF inh 3.1.
`C/C=C/c1ccc([C@@H]2[C@@H](CO)N(C(C)=O)[C@H]2CN(C)S(C)(=O)=O)cc1` gave esBAF inh 4.3.
`CCC(=O)N(C)C[C@H]1Oc2cc(C3=CCCC3)ccc2S(=O)(=O)N([C@H](C)CO)C[C@H]1C` gave esBAF inh -11.7.
Screening Cn1nccc1-c1coc2c(C(=O)NCc3ccccc3)cccc12 returned Wnt act 1.1, esBAF inh 38.3 and FXN GAA850 act 1.7.
Screening c1cc(-c2cccs2)nc(-c2cccs2)c1 returned Wnt act -6.1, FXN GAA850 act 0.1 and MITF TRPM1 HTS 37.9.
COc1ccc(-c2cc(C(=O)NCC(C)C)no2)cc1 was read as FXN GAA850 act 1.9 and MITF TRPM1 HTS 87.1*.
Screening O=C(Nc1nc2ccccc2[nH]1)C1CCC1 returned Wnt act 10.1, esBAF inh 37.4, FXN GAA850 act 5.3 and MITF TRPM1 HTS 57.4.
`CCOCC(=O)Nc1c(C(=O)Nc2ccc3c(c2)OCCO3)oc2ccccc12` gave Wnt act 15.4, FXN GAA850 act 4.2 and MITF TRPM1 HTS 94.6*.
Screening COc1cc(CC(=O)O)c(C(C)=O)cc1OC returned esBAF inh 48.1*, FXN GAA850 act 2.0 and MITF TRPM1 HTS -11.8.
Screening COc1ccccc1Cc1nc(-c2cccnc2)no1 returned Wnt act 38.4* and FXN GAA850 act -1.1.
C[C@@H]1CN([C@H](C)CO)C(=O)c2cc(NC(=O)Nc3ccc(F)cc3)ccc2O[C@H]1CN(C)Cc1ccc(C(F)(F)F)cc1 was read as esBAF inh 4.7.
Screening N/C(=N\OC(=O)c1cccc(F)c1)c1cccc([N+](=O)[O-])c1 returned Wnt act -1.5, esBAF inh 61.1* and FXN GAA850 act 2.1.
Screening O=C(Nc1ccc(F)cc1)c1ccc2nc[nH]c2c1 returned Wnt act 4.3, FXN GAA850 act 3.6 and MITF TRPM1 HTS 26.2.
